DT40 TDP1 CPT = qHTS for Inhibitors of human tyrosyl-DNA phosphodiesterase 1 (TDP1): qHTS in cells in presence of CPT; chicken DT40 Tdp1-/-;hTDP1 cells + 20 nM CPT, ATP luminescence, 48 h; Potency, µM (series often up to 46.2 µM), inactives show top-dose activity change, negative = growth inhibition, hits mostly inhibitors; 12% of 420,000 active; AID 686979, 2013; further: nearly all actives have a fitted effect of over 55% in size
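Cell growth measured by CellTiter-Glo luminescence after a minimum 48 h, 37 C compound exposure with 20 nM CPT in Tdp1-knockout DT40 cells stably expressing hTDP1, seeded 400/well; qHTS titration format.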
TDP1 cell noCPT = qHTS for Inhibitors of human tyrosyl-DNA phosphodiesterase 1 (TDP1): qHTS in cells in absence of CPT; DT40 Tdp1-/- hTDP1 cells, no CPT, ATP luminescence, 48 h; Potency, µM (highest dose often 46.2 µM), without a hit: at the highest dose activity change, negative = growth inhibition, hits mostly inhibitors; 15% of 420,000 active; further: nearly all actives have a fitted effect of over 55% in size
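Luminescent ATP content (CellTiter-Glo) served as the growth readout. Knockout chicken DT40 cells expressing human TDP1 were exposed to compounds without camptothecin for a minimum 48 hr at 37 °C.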
KAT2A inh = qHTS Assay for Inhibitors of GCN5L2; Histone acetyltransferase KAT2A (Homo sapiens), Q92830; GCN5L2 HAT assay, ThioGlo1 CoA-SH fluorescence; Potency, µM (series often up to 58.9 µM), for the others: at the top dose activity change, negative = inhibition, usual class: inhibitors; 0.21% of 390,000 active
Target sequence (Q92830 whole entry, looked up): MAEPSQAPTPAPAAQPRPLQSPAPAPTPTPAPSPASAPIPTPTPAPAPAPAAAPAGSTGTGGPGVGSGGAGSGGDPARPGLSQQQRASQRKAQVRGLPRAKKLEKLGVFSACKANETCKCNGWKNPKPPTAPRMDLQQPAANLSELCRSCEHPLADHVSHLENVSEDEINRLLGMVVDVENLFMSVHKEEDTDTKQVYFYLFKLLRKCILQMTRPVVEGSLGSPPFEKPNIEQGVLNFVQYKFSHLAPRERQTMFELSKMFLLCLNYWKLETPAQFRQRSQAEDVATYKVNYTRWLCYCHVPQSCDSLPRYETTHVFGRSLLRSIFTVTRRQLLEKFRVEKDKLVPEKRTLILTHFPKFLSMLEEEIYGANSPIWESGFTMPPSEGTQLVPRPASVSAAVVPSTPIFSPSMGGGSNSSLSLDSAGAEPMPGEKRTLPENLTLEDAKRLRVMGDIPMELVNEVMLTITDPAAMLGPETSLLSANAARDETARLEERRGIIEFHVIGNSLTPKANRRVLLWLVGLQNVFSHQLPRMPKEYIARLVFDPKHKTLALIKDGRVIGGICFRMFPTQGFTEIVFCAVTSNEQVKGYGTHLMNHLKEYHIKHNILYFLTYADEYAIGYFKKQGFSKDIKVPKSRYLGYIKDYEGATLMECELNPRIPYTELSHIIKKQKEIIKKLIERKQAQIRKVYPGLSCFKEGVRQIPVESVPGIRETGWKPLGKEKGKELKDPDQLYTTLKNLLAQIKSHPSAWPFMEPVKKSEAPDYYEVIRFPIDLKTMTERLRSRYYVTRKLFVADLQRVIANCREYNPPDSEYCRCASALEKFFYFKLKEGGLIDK
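GCN5L2 (20nM final) in 50mM HEPES, 0.1mM EDTA pH 7.5, 0.01% Tween-20 was preincubated 15 min at room temperature with compound, then given ThioGlo1 (50uM), H3(1-25) peptide (75uM) and acetyl-CoA (70uM); CoA-thiol fluorescence (Ex340/Em540) was read at 0 and 20 min.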
TDP1 inh = qHTS Assay for Inhibitors of Tyrosyl-DNA Phosphodiesterase (TDP1) | Tyrosyl-DNA phosphodiesterase 1 (Homo sapiens), Q9NUW8 | recombinant TDP1, AlphaScreen DNA substrate cleavage | Potency, µM (highest dose often 130 µM), without a hit: top-dose activity change, negative = inhibition, most hits filed as inhibitors | 0.28% of 350,000 active | AID 485290, 2010; further: nearly all actives have a fitted effect of over 40% in size
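E. coli-derived human Tdp1, 1 nM final. Cpd preinc 15 min RT; substrate 15 nM final, 5 min RT; AS bead mix 10 ug/ml final, 10 min RT. Signal loss = tyrosine-FITC cleavage. No-enzyme wells = max signal.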
PLK1 PBD inh = qHTS for Inhibitors of PLK1-PDB (polo-like kinase 1 - polo-box domain): Primary Screen. 2.8% of 360,000 active. Potency, µM, inactives show max response, negative = inhibition, hits mostly inhibitors. Serine/threonine-protein kinase PLK1 (Homo sapiens), P53350. AID 720504, 2013. Plk1 PBD binding of FITC phosphopeptide, fluorescence polarization; further: series mostly up to about 57 µM; nearly all actives have a fitted effect of over 65% in size
VDR inh = Inhibitors of the vitamin D receptor (VDR): qHTS; 0.93% of 400,000 active; VDR-SRC2-3 peptide fluorescence polarization, 2 h; Vitamin D3 receptor (Homo sapiens), P11473; Potency, µM, inactives show max response, negative = inhibition, most hits filed as inhibitors; AID 504847, 2011
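Signal is fluorescence polarization, reporting how far test compounds block the interaction of VDR with the SRC2-3 coregulator peptide after a 2 h room-temperature incubation.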
An asterisk follows results filed as active; ! = a repeat was not active; [ ] = remark or other dose. In the library only some 18% were active in any assay of this set; here they are far more common. The call rests on the fitted dose curve; in most records, active means well fitted curve in the direction sought with a large enough effect; inconclusive means small, poorly fitted or top-dose-only effect, or another doubt; inactive means no such curve, though single readings can be large; an effect the other way counts as inactive or inconclusive. On the % scale 0 is the no-effect control and ±100 the full control effect; potency means the concentration at half of the fitted maximal effect.

COC(=O)C1=C(c2ccc(S(C)(=O)=O)cc2)C[C@@H]2CC[C@H]1N2C(=O)NCc1ccccc1 was read as DT40 TDP1 CPT -15.5%, TDP1 cell noCPT -18.6%, PLK1 PBD inh -6.6% and VDR inh -10.9%.
For Cc1ccc(Cn2nc(C)c(C=O)c2Cl)cc1 the results were DT40 TDP1 CPT 30.9%, TDP1 cell noCPT -2.5%, KAT2A inh -7.1%, TDP1 inh 0.0%, PLK1 PBD inh -0.2% and VDR inh 13.1%.
`CCN(CC)C(=O)c1ccc(NC(=O)CCn2nc(-c3ccc(Cl)cc3)c3ccccc3c2=O)cc1` gave DT40 TDP1 CPT inconclusive, TDP1 cell noCPT 18.4µM*, KAT2A inh -6.5%, TDP1 inh 5.3% and VDR inh inconclusive.
`Cc1cc(C=C2C(=O)N(C)C(=O)N(C)C2=O)c(C)n1-c1ccccc1` gave DT40 TDP1 CPT -2.0%, TDP1 cell noCPT 3.1%, KAT2A inh -4.0%, TDP1 inh 5.0%, PLK1 PBD inh -3.9% and VDR inh -2.9%.
For CCOC(=O)C1(c2ccccc2)CCN(CC(=O)Nc2ccc(C)cc2)CC1 the results were DT40 TDP1 CPT inconclusive, TDP1 cell noCPT inconclusive, KAT2A inh 1.6%, PLK1 PBD inh -6.5% and VDR inh -4.3%.
For CCCCCc1cc(O)c2c(c1)OC(C)(C)[C@@H]1CCC(C)=C[C@@H]21 the results were DT40 TDP1 CPT 21.1µM* and TDP1 cell noCPT inconclusive.
For O=C(Nc1ccccc1)N1CCC2(CC1)CCN(C(=O)Oc1ccccc1)CC2 the results were DT40 TDP1 CPT -20.0%, TDP1 cell noCPT inconclusive, KAT2A inh 5.2% and VDR inh 4.8%.
CCOc1ccc(NCc2cccn2-c2nnc(N3CCC(C(=O)NCC(C)c4ccccc4)CC3)s2)cc1 (stereo not given) was read as DT40 TDP1 CPT 23.1µM*, TDP1 cell noCPT 8.2µM*, KAT2A inh -6.7%, TDP1 inh 7.8% and VDR inh 4.3%.
Screening Cc1cc(C)cc(NC(=O)Cn2c(=O)oc3cc(S(=O)(=O)N4CC(C)CC(C)C4)ccc32)c1 (stereo not given) returned DT40 TDP1 CPT inconclusive, TDP1 cell noCPT inconclusive, KAT2A inh -27.1%, TDP1 inh 0.0%, PLK1 PBD inh -4.9% and VDR inh 5.4%.
COc1ccc(-n2nnnc2C(c2cccs2)N2CCC3(CC2)C(=O)NCN3c2ccccc2)cc1 (stereo not given) was read as DT40 TDP1 CPT inconclusive, TDP1 cell noCPT 16.4µM* and PLK1 PBD inh 2.5%.
For CCOC(=O)[C@]12Cc3ccc(C)cc3[C@H]1N(C1CCCCC1)C(=O)c1cc(OC)ccc12 the results were DT40 TDP1 CPT 2.91µM*, TDP1 cell noCPT 2.91µM* and PLK1 PBD inh 4.23µM*.
`COC(=O)c1c(N)n(Cc2ccc(OC)cc2)c2nc3ccccc3nc12` gave DT40 TDP1 CPT inconclusive, TDP1 cell noCPT 16.4µM*, KAT2A inh -9.1%, TDP1 inh 4.8%, PLK1 PBD inh 2.0% and VDR inh 17.1%.
For S=c1[nH]nc(-c2ccn[nH]2)n1-c1ccccc1Cl the results were DT40 TDP1 CPT 10.2%, TDP1 cell noCPT -4.5%, KAT2A inh -2.4%, PLK1 PBD inh inconclusive and VDR inh 2.3%.
For COCCN1C(=O)NC(=O)/C(=C\c2ccc(Br)cc2)C1=O the results were DT40 TDP1 CPT 20.6µM*, TDP1 cell noCPT inconclusive, KAT2A inh -16.0%, TDP1 inh -2.9%, PLK1 PBD inh 5.32µM* and VDR inh inconclusive.
`CC(C)c1ccc(N=Cc2c(O)n(C3CC3)c(=S)[nH]c2=O)cc1` gave DT40 TDP1 CPT -29.0%, TDP1 cell noCPT inconclusive, KAT2A inh -5.4%, PLK1 PBD inh -2.0% and VDR inh 14.4%.
For CCOC(=O)C1C(=O)N(C)C2(C)CC1c1ccccc1O2 (stereo not given) the results were DT40 TDP1 CPT -13.7%, TDP1 cell noCPT 14.7%, KAT2A inh -1.9%, TDP1 inh 2.0%, PLK1 PBD inh 0.1% and VDR inh 16.2%.
Screening CC1=CC[C@@H]2[C@@H](C1)c1c(O)cc(CC#CCCCNS(C)(=O)=O)cc1OC2(C)C returned TDP1 inh 6.3%.
COC(=O)C1=C(c2ccc(-c3ccccc3)c(F)c2)C[C@@H]2CC[C@H]1N2C(=O)NCCOc1ccccc1 was read as DT40 TDP1 CPT 20.6µM*, TDP1 cell noCPT 20.6µM*, KAT2A inh -10.3%, TDP1 inh 0.4%, PLK1 PBD inh -19.4% and VDR inh -6.5%.
For CCOc1ccc(/C=C/c2nc(C#N)c(NCc3ccccc3)o2)cc1 the results were DT40 TDP1 CPT inconclusive, TDP1 cell noCPT 1.16µM*, KAT2A inh -12.8%, TDP1 inh 2.3% and VDR inh 0.9%.
CN(Cc1cccc(-c2ccncc2)c1)C(=O)Oc1ccccc1Cc1ccccc1 was read as DT40 TDP1 CPT inconclusive, TDP1 cell noCPT 16.4µM* and PLK1 PBD inh -6.9%.
Screening COc1cc(Cl)c(C)cc1NC(=O)CCCn1c(=O)oc2ccccc21 returned DT40 TDP1 CPT -22.8%, TDP1 cell noCPT inconclusive, KAT2A inh -4.8%, TDP1 inh 1.1%, PLK1 PBD inh -2.6% and VDR inh 2.7%.
For Cn1c(O)c(C=NC2CC(C)(C)NC(C)(C)C2)c(=O)n(C)c1=O the results were DT40 TDP1 CPT 2.6%, TDP1 cell noCPT -6.3%, KAT2A inh -5.5%, TDP1 inh 5.2%, PLK1 PBD inh -16.8% and VDR inh -8.5%.
For Cc1cccc(NC(=O)CSc2nnc([C@@H](N)Cc3c[nH]c4ccccc34)o2)c1C the results were DT40 TDP1 CPT -12.0%, TDP1 cell noCPT inconclusive, KAT2A inh -11.5%, TDP1 inh 9.7%, PLK1 PBD inh -18.9% and VDR inh -23.5%.
Screening O=C1CCC2(O)C3Cc4ccc(O)c5c4C2(CCN3Cc2ccoc2)C1O5 (stereo not given) returned DT40 TDP1 CPT -10.9%, TDP1 cell noCPT -20.4% and PLK1 PBD inh -15.5%.
`O=C(NCc1ccco1)c1ccc(Cn2c(=O)c3ccccc3n(Cc3cccc(F)c3)c2=O)cc1` gave DT40 TDP1 CPT inconclusive, TDP1 cell noCPT inconclusive, KAT2A inh -2.7%, TDP1 inh -1.8%, PLK1 PBD inh 15µM* and VDR inh inconclusive.
